From PubChem
Many of the other results were omitted from the sample, so hits are more common in it than they were.
HIV RNase H inh-1: blocks HIV-1 RNase H cleavage of RNA/DNA duplex | P04585 | actives 1.9% (n = 65,000) | inhibition, % at 10 µM | RT-RNase H RNA/DNA duplex cleavage, fluorescence; in the data active means inhibition above about 50%
HIV RNase H inh-2: confirmation of HIV-1 reverse transcriptase RNase H inhibitors; shares compounds with HIV RNase H inh-1; Recombinant RT RNase H, fluorescent RNA/DNA duplex cleavage; inhibition, % at 10 µM; actives 39% (n = 1,000); in the data active means inhibition above about 48%
* marks the source's active call; other numbers are inactive results; ? = inconclusive.

SMILES	HIV RNase H inh-1	others
CC(=O)c1cccc(NC(=O)CCS(=O)(=O)c2cccc3nonc23)c1	-2
Cc1ccc(C)c2[nH]c(=O)c(CN(CCN3CCCC3)C(=O)Nc3cccc(Cl)c3)cc12	-3
Cc1ccc2c(c1)N(CC(=O)NCCc1c[nH]c3ccccc13)C(=O)CO2	6
CC(C)c1cc(C(=O)N2CCN(C(c3ccccc3)c3ccccc3)CC2)no1	74*	HIV RNase H inh-2=50
CCC(=O)Nc1sccc1C(=O)OC	-11
CCCC(=O)Nc1cnc(NC(=O)c2cccc(F)c2)cc1C	-4
CC(C)(O)C#Cc1ccc(C(=O)NCc2cccs2)s1	65*	HIV RNase H inh-2=38
O=C(O)c1ccc(C2CCCCC2)cn1	0
Cc1ccc(-c2cc(C(=O)NCCCn3ccnc3)c3cc(Br)ccc3n2)o1	78*	HIV RNase H inh-2=22
Cc1ccc(Cn2nnnc2CN2CCC(O)(c3ccccc3F)CC2)cc1	-12
CCN1CCN(c2nc(SC)nc3sc4c(c23)CC(C)(C)OC4)CC1	-5
COc1ccccc1N1CSC2=C(C#N)C(c3ccc(SC)cc3)CC(=O)N2C1 (stereo not drawn)	81*	HIV RNase H inh-2=55*
S=C(c1ccc(N2CCCC2)cc1)N1CCCCC1	6
CCOc1ccc(C(C)(C)C)cc1S(=O)(=O)N1CC(C)OC(C)C1 (stereo not drawn)	-5
Cc1ccc(C)n1-c1ncn[nH]1	-10
OCCN1CCN(CC(O)COc2ccc3ccccc3c2)CC1 (stereo not drawn)	-4
C=CCn1c(COc2ccc(CC)cc2)nnc1SC/C(O)=C(\C#N)c1nc2ccccc2[nH]1	43
COc1ccc(CNc2nc3nc(-c4ccccc4)cc(=O)n3[nH]2)cc1OC	-6
Cc1cc(C(=O)CSc2nnnn2-c2ccc(Cl)cc2)c(C)n1CC1CCCO1 (stereo not drawn)	63*
O=C1NC2CCCCC2NC1CC(=O)N1CCN(c2ccccc2)CC1 (stereo not drawn)	-1
O=c1/c(=C/c2ccccn2)sc2nc3ccccc3n12	60*	HIV RNase H inh-2=79*
CCOc1ccc(C2C(C#N)=C(N)SC(N)=C2C#N)cc1OCC	38
Cn1c(=O)[nH]c(=O)c2c1nc(N1CCCCC1)n2CCOc1ccccc1	0
Cc1ccc(/C=c2\sc3nc(-c4cccs4)nn3c2=O)o1	45
CCCCNC1=C(Br)C(=O)CC(C)(C)C1	-8
SMILES	HIV RNase H inh-1	others
COCc1cc(C2SCC(=O)Nc3c2c(=O)[nH]n3C(C)C)ccc1OC (stereo not drawn)	5
Cn1cnc2c(sc3nc(N4CCOCC4)c4c(c32)CC(C)(C)OC4)c1=O	-38
CCCCOC(=O)Sc1nc2ccccc2o1	35
CC1(C)CC(=O)C(C=NCCN2CCN(CCc3ccccc3)CC2)=C(O)C1	-7
CCOC(=O)c1[nH]c2ccc(OC)cc2c1NC(=O)C(C)N1CCC2(CC1)OCCO2 (stereo not drawn)	3
COC(=O)c1sc2cnccc2c1N	-1
CC1Cc2ccccc2N1C(=O)Cn1c(=O)oc2cc(S(=O)(=O)N3CCCCC3)ccc21 (stereo not drawn)	-1
O=c1c2cc(Cl)ccc2[nH]c(=S)n1Cc1ccco1	-32
Cc1ccc2nc(NC(=O)CN(C)S(=O)(=O)c3cccc4nsnc34)sc2c1	51*	HIV RNase H inh-2=39
O=C(Nc1nc(-c2ccco2)c(-c2ccco2)s1)C1CC(=O)N(c2ccc3c(c2)OCCO3)C1 (stereo not drawn)	74*	HIV RNase H inh-2=0
CCCCSc1nc2c(cc1C#N)CCC2	-33
O=c1c2c3nc4ccccc4nc3n(/N=C/c3cccs3)c2ncn1-c1ccccc1	3
CCOc1ccc(-c2nnn(CC(=O)c3cc(OC)ccc3OC)n2)cc1	5
CC(=O)N1CCc2c(sc(NC(=O)CN3C(=O)CCC3=O)c2C(N)=O)C1	44
CCOC(=O)N1CC=C2C(C#N)=C(N)C(C#N)(C#N)[C@H](c3ccc(OCC)c(OCC)c3)[C@H]2C1	4
O=C(NCC(c1cccs1)N1CCOCC1)c1ccc(Cl)s1 (stereo not drawn)	2
O=S(=O)(NCc1ccc2c(c1)OCO2)c1cccc2cccnc12	-42
CSc1nnc2c3cc(C)ccc3n(Cc3ccccc3)c2n1	50*	HIV RNase H inh-2=-3
Cn1c(=O)[nH]c(=O)c2c1nc(N1CCOCC1)n2CC(O)COc1ccccc1 (stereo not drawn)	-1
C=CCn1c(SCC(N)=O)nnc1-c1ccccc1O	-1
Nc1nc2ccc(N3CCOCC3)cc2s1	11
c1ccc(CSc2nncn2-c2ccccn2)cc1	-5
CCN(CC)S(=O)(=O)c1ccc(C(=O)OCn2nnc3ccccc3c2=O)cc1	-4
Cc1cc2cc(C(c3nnnn3CC3CCCO3)N3CCCc4ccccc43)c(=O)[nH]c2cc1C (stereo not drawn)	52*	HIV RNase H inh-2=29
O=C(c1cc(-c2ccco2)on1)N1CCN(C(c2ccccc2)c2ccccc2)CC1	-9
SMILES	HIV RNase H inh-1	others
Cc1c(Br)cc(C(=O)OC2CCN(C)CC2)c(C)c1C	3
Oc1ccc(N2CCN(C(c3ccncc3)c3nnnn3C3CCCC3)CC2)cc1 (stereo not drawn)	79*	HIV RNase H inh-2=?
CC(C)(C)C1(c2ccccc2)NC(=O)N(CC(=O)N2CCOCC2)C1=O (stereo not drawn)	-4
Cc1ccc(-n2c(=O)[nH]c3c(C(N)=O)nc(-c4ccc(C)o4)nc32)cc1	55*	HIV RNase H inh-2=37
Cc1cc(C)c(S(=O)(=O)Nc2ccc[nH]c2=O)c(C)c1	-103
Cc1ccc(N(CC(=O)N2CCN(C3CCCCC3)CC2)S(=O)(=O)c2cccnc2)cc1	9
Cc1c(OCC(F)(F)F)ccnc1CS(=O)c1nc2ccccc2[nH]1 (stereo not drawn)	74*	HIV RNase H inh-2=33
CCCC1(CCC)NC(=O)N(CC(=O)Nc2cccc(OC)c2)C1=O	-12
COc1ccc(C(=S)N(C)C)cc1OC	87*	HIV RNase H inh-2=58*
Cc1nn(C)c(C)c1S(=O)(=O)N1CCC(C(=O)NCC2COc3ccccc3O2)CC1 (stereo not drawn)	-6
O=c1c(O)c(-c2ccc(O)cc2O)oc2cc(O)cc(O)c12	75*	HIV RNase H inh-2=59*
COc1cccc(NC(=O)Cn2c(SCC(=O)N3CCOCC3)nc3ccccc32)c1	5
O=C1CC(N2CCN(C3CC(=O)N(CCc4ccccc4)C3=O)CC2)C(=O)N1CCc1ccccc1 (stereo not drawn)	-6
CCOC(=O)NC1(C(F)(F)F)NC(=O)N(C2CCCCC2)C1=O (stereo not drawn)	-8
COc1ccc(S(=O)(=O)N2CCOCC2)cc1C(=O)Nc1cc(C)on1	-12
O=C(CN1CCN(S(=O)(=O)c2ccc(Cl)cc2)CC1)Nc1ccc2c(c1)OCCO2	-7
CCn1c(C)nc2cc(S(=O)(=O)N3CCCCC3)ccc21	-23
O=C(COC(=O)c1ccc(S(=O)(=O)Nc2ccccc2)cc1)NCCN1C(=O)CSC1=O	1
CCOCC(=O)Nc1c(C(=O)Nc2ccc(OC)cc2OC)oc2ccccc12	17
c1ccc2nc3c(nc2c1)c1ccccc1n3CCN1CCOCC1	-29
O=C1c2oc3ccc(Cl)cc3c(=O)c2C(c2ccccn2)N1CCCN1CCOCC1 (stereo not drawn)	-1
CCOc1ccccc1N1CCN(S(=O)(=O)CC)CC1	53*	HIV RNase H inh-2=0
CCOC(=O)N1CCC(Nc2c(N3CCN(c4cccc(C(F)(F)F)c4)CC3)c(=O)c2=O)CC1	-20
C=CCNC(=O)C1CC(=O)N(c2ccc(OCC(=O)NCc3ccccc3)cc2)C1 (stereo not drawn)	-9
COc1ccc(S(=O)(=O)N(CC(=O)NC2CC2)c2ccc(C)cc2)cc1OC	-2
CCCn1c(SCCc2ccccc2)nc2c1c(=O)[nH]c(=O)n2C	7
CC(NC(=O)C1CCCN(S(=O)(=O)c2cnc[nH]2)C1)c1ccccc1 (stereo not drawn)	-3
Fc1ccc(-c2nn3c(C4COc5ccccc5O4)nnc3s2)cc1 (stereo not drawn)	2
